Experimental data reported in PubChem BioAssay (Tox21).
Inconclusive results are not listed. Values without a mark were called inactive. Calls come from the whole dose curve; as a rule, active = well fitted cell-killing curve with a large enough effect in the repeat runs; inconclusive = weak or mixed curves, or effect the other way; inactive = flat fitted curve, though single readings scatter.

Assay: qHTS RealTime-Glo MT Cell Viability Assay in HEK293 cells - 16 hour (AID 1224872); note: top concentration of the series differs between compounds; nearly all actives have a fitted effect of over 50% in size
Details: RealTime-Glo luminescence; series mostly up to 76.8 µM; activity change, negative = cytotoxicity: at the top concentration
From the text: National Center for Advancing Translational Sciences [NCATS]
NIH Chemical Genomics Center [NCGC]
U.S. Environmental Protection Agency [EPA]
National Institutes of Environmental Health Sciences [NIEHS]
National Toxicology Program [NTP]
U.S. Food and Drug Administration [FDA]
Measure of cell viability is critical in the cell-base assay. Analysis of cell viability is necessary for the characterization of cell responses to cytotoxic drugs and environmental stress. A RealTime-Glo MT Cell Viability Assay to monitor cell viability in real time of continues cell culture during 40 hours of compound treatment was used to screen Tox21 10K library compounds in Hek293 cells. The RealTime-Glo MT Cell Viability Assay is a nonlytic, homogeneous, bioluminescent method to measure cell viability in real time using a simple, plate-based method. The assay involves adding NanoLuc luciferase and a cell-permeant prosubstrate to cells in culture. Viable cells reduce the proprietary prosubstrate to generate a substrate for NanoLuc luciferase. This substrate diffuses from cells into the surrounding culture medium, where it is rapidly used by the NanoLuc Enzyme to produce a luminescent signal. The signal correlates with the number of viable cells, making the assay well suited for cytotoxicity studies.
Tox21 Assay Protocol Summary:
The mixture of Hek293 cell suspension and reagents were dispensed at 600cells/6 ul/well in 1536-well tissue culture treated black solid bottom plates using a Multidrop dispenser. After the assay plates were incubated at a 37 C/5% CO2 incubator for 5 hours, 23 nL of compounds dissolved in DMSO, positive and negative controls was transferred to the assay plate by a pintool work station. The plates were incubated at 37 C for 40 hours. The luminescence intensity were measured at 0h, 8h, 16h, 24h, 32h and 40h time points using ViewLux plate reader during compound treatment.
% is set by controls: 0 for no effect and ±100 for the full control effect.

SMILES	activity change, negative = cytotoxicity
Cl/C(=C\n1cncn1)c1ccc(Cl)cc1Cl	-18.6% [at 35.3 µM]
CCOc1cc(OCC)c(C(=O)CCC(=O)O)cc1OCC	3.83% [at 35.3 µM]
O=C(c1ccccc1)c1ccc2n1CCC2C(=O)O (stereo not given)	0.137% [at 35.3 µM]
CC1=CCC(C(C)C)C=C1 (stereo not given)	-13.2%
O=C(O)C1CCC(C(=O)O)CC1 (stereo not given)	-1.05%
CCOC(=O)C1=NN(c2ccccc2)C(=O)C1	4.57%
N#Cc1cc2ccccc2c2ccccc12	-21.3%
N#Cc1c(F)cccc1F	0.754%
Cc1ccccn1	6.64%
Cc1ccc(C(=O)C(C)CN2CCCCC2)cc1 (stereo not given)	16.3% [at 35.3 µM]
CCN(CCO)CCCC(C)Nc1ccnc2cc(Cl)ccc12 (stereo not given)	2.31% [at 6.97 µM]
CC(=O)OC/C=C/c1ccccc1	2.4%
COc1ccc(OC)c(OC)c1	13.2%
CCOc1ccc2[nH]cc(C(=O)NCc3ccccc3)c(=O)c2n1	-9.34%
CC(=O)c1ccc2c(c1)[C@H](NC(=O)c1ccc(F)cc1)[C@@H](O)C(C)(C)O2	-2.78%
NCCCOCCOCCOCCCN	10.6%
O=CNc1ccccc1	-7.51%
CCCCCC(CO)CCC (stereo not given)	-3.08%
O=C(CC(=O)c1ccccc1)c1ccccc1	-10.6%
CCCCCCCCCCCCCCCCCBr	-1.86% [at 15.8 µM]

SMILES	activity change, negative = cytotoxicity
COc1ccc([C@@H]2Sc3ccccc3N(CCN(C)C)C(=O)[C@@H]2OC(C)=O)cc1	-16.1% [at 35.3 µM]
CCCCOC(=O)/C=C\C(=O)OCCCC	0.0414%
SC1CCCC1	11.1%
CCCCCOC(=O)COc1cc(N2C(=O)C3=C(CCCC3)C2=O)c(F)cc1Cl	-0.644%
CCCCCCCCCCCCC(=O)O	4.94%
CCCCCCCCN(C)C	4.32%
O=c1[nH]cnc2ccccc12	0.786%
ClC(Cl)(Cl)c1ccc(C(Cl)(Cl)Cl)cc1	-14.1%
CCN(CC)C(C)=O	1.36%
CC(=O)N(CC(=O)N(C)C)c1ccccc1	0.0463% [at 35.3 µM]
CC(=O)Nc1ccc(/C=N/NC(N)=S)cc1	6.26% [at 35.3 µM]
CCOC(=S)SSC(=S)OCC	16.9%
CN1CCN(C2=Nc3ccccc3Sc3ccc(Cl)cc32)CC1	-0.771% [at 35.3 µM]
Cc1cccc(OCCOc2cccc(C)c2)c1	-19.4%
CC1CCc2cc(F)cc3c(=O)c(C(=O)O)cn1c23 (stereo not given)	5.53% [at 35.3 µM]
Oc1ccc2c(c1)OCO2	0.785%
O=C(O)COC(=O)Cc1ccccc1Nc1c(Cl)cccc1Cl	11.8% [at 35.3 µM]
CN(C)C/C=C(/c1ccc(Br)cc1)c1cccnc1	0.705% [at 35.3 µM]
C=C(C)C(=O)OCCOc1ccccc1	8.07%
Nc1nc(N)c(-c2ccccc2)s1	0.51% [at 35.3 µM]
